Where “and” joins values, the source holds several entries; their conditions need not be identical. Equal entries are not always repeated. The panel holds about 83,000 compounds, 20% with a hit somewhere; the sample as a whole holds those more often.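 Cells were grown in 96-well plates and exposed to the test compound at a single concentration for 48 hours; results are reported as percent growth, with values below 10 considered active.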 Calls of active or inactive are those of the source.

In one assay the test system is HOP-62 NSCLC. The experiment in a line: NCI-60 one-dose screen, 48 h (100 = growth as untreated, 0 = no growth, -100 = all killed). As to conditions: 10 µM. As to the method: Growth inhibition of the HOP-62 human Non-Small Cell Lung tumor cell line is measured as a screen for anti-cancer activity. Cells are grown in 96 well plates and exposed to the test compound for 48 hours. Compounds are tested at a single concentration, which is 10^-5 M for most compounds. The reported endpoint is percent growth (GI% or GIPRCNT), where numbers from 0 - 100% represent growth inhibition, and numbers from -100% - 0 represent cell death. For example, a value of 40 represents 60% growth inhibition. A value of 0 means no net growth occurred over the course of the experiment. A value of -40 indicates 40% of cells at the beginning of the experiment died by the end of the experiment. A value of -100 means all cells are dead at the end of the experiment.
NCI-60 Human Tumor Cell Lines Screen was performed using the standard one-dose NCI protocol, which is described in more detail at https://dtp.cancer.gov/discovery_development/nci-60/default.htm.
Compounds with GIPRCNT values below 10 were considered active. Activity score was based on GIPRCNT using the following formula: […]
Score is 0 for GIPRCNT values of 100 or above, 50 for GIPRCNT values of 0, and 100 for GIPRCNT values of -100.
As to `O=c1ccn2c(n1)OC1CC2OC1COC(c1ccccc1)(c1ccccc1)c1ccccc1` (stereo not given), the growth was 99.6% (inactive).

Staying with this assay, now noted: 10 µM unless noted.
`CCOC(=O)NC(N)=O`: the growth was 88.5% (inactive) and 111% (inactive).

Take `CCOc1ccc(/C=C\C(=O)O)cc1`: the growth is 135% (inactive). The same measure, in the same setting: for `Oc1cccnc1CN1CCOCC1` the value was 96.6% (inactive) and 92.7% (inactive).

For the compound `ON=C(C1CCCCC1)C1CCCCC1`, the growth was 99.5% (inactive). The same measure, in the same setting: for `C/C(=C\c1ccccc1)C(O)C(=O)c1nc2ccc([N+](=O)[O-])cc2[nH]c1=O` (stereo not given) the value was 81.4% (inactive); for `O=[N+]([O-])c1ccc(NC2CCCCC2)nc1`, 94.8% (inactive) and 101% (inactive); for `Cc1ccc([N+](=O)[O-])cc1Br`, 89.4% (inactive). Take `COc1cc2c(cc1O)C(=O)CCCC2`: the growth was 91.5% (inactive). Same read-out and setting: next, `CC(C)(C(=O)c1cccnc1)c1cccnc1`: 109% (inactive) and 103% (inactive); `O=C(O)c1cc(=O)[nH]c(=O)[nH]1`: 115% (inactive) and 107% (inactive). For `Cc1cc(NC(=O)NC(=O)c2ccccc2N(C)C)ccc1Oc1ncc(Br)cn1`, the growth is 37.7% (inactive). The same measure, in the same setting: next, `OCCSc1ccc(Cl)cc1`: 108% (inactive) and 76.1% (inactive); `CCN(CC)C(=S)SCCO`: 104% (inactive); `CC(=O)Oc1ccc(C2(c3ccc(OC(C)=O)cc3)C(=O)Nc3ccccc32)cc1`: 109% (inactive) and 93.1% (inactive). Still for that read-out and setting: next, `O=C(O)/C=C/C=C/c1ccccc1`: 102% (inactive) and 105% (inactive). The same measure, in the same setting: next, `COc1ccc(CCl)c(C)c1OC`: 104% (inactive); `O=C(O)COc1ccccc1F`: 117% (inactive). As for `CC1(C)CC(=O)NC1=O`, the growth was 101% (inactive). The same measure, in the same setting: next, `CC(C)(C)C1=CC(=O)C(C(C)(C)C)=CC1=O`: 90.2% (inactive) and 97.8% (inactive); `COc1ccc(CCn2cnn3c(=O)c4ccccc4nc3c2=O)cc1OC`: 112% (inactive) and 104% (inactive); `Nc1ccccc1SC(CC(=O)c1ccccc1)c1cccc([N+](=O)[O-])c1` (stereo not given): 95.3% (inactive) and 95.4% (inactive).

In the case of `Cc1cc(-c2ccc(N=Nc3c(C)nn(-c4ccc(S(=O)(=O)O)cc4)c3O)c(C)c2)ccc1N=Nc1ccc(O)c(C(=O)O)c1`, the growth was 87.7% (inactive). Same read-out and setting: for `O=C(O)Cc1cc(=O)[nH]n(-c2ccccc2)c1=O` the value was 106% (inactive); for `Clc1ccc2c(c1)N(C1CCCN(Cc3ccccc3)C1)c1ccccc1S2` (stereo not given), 82.1% (inactive); for `CCC(C)(O)CCC(C)(O)CC` (stereo not given), 93.5% (inactive). On to `CCOC(=N)c1ccc(C(=N)OCC)cc1`, for which the growth was 84.2% (inactive). As for `N#CC1c2ccccc2C=CN1C(=O)c1ccccc1` (stereo not given), the growth was 126% (inactive) and 101% (inactive). The same measure, in the same setting: for `CCOC(=O)c1csc(N)n1` the value was 103% (inactive) and 96.9% (inactive); for `Nc1ccc(Cl)c(S(=O)(=O)O)c1`, 100% (inactive). As for `COc1ccc(COC=O)cc1`, the growth is 98.4% (inactive).

As to `CC(O)CCNC(c1ccccc1)C(O)c1ccccc1` (stereo not given), the growth is 104% (inactive).

Regarding `Oc1ccc(O)c(-c2ccccc2)c1`, the growth is 46.6% (inactive). As for `CCC(C)NC(=O)c1ccccc1C` (stereo not given), the growth was 92.1% (inactive). On the same count and under the same terms, next, `CCN(CC)C(CC(=O)c1ccccc1)C(=O)c1ccccc1` (stereo not given): 116% (inactive). Same read-out and setting: next, `CC(=O)Nc1ccc2oc(=O)ccc2c1`: 96.7% (inactive); `O=C(c1ccc(Cl)cc1)C1C(c2ccccc2)C1[N+](=O)[O-]` (stereo not given): 98% (inactive); `Cc1ccc(S(=O)(=O)n2ccnc2)cc1`: 106% (inactive). Take `O=C1CCC(=O)N1CC1CC2CCC1C2` (stereo not given): the growth is 96.2% (inactive) and 86.7% (inactive).

The assay is the same for the next values; noted with them: 100 µM.
For `O=c1ccn2c(n1)OC1CC2OC1COC(c1ccccc1)(c1ccccc1)c1ccccc1` (stereo not given), the growth was 96.3% (inactive).
